Test results reported in PubChem BioAssay (NCATS).
Several values for one entry are separate records, joined by “and”; a condition that tells them apart may be missing. Equal entries are not always repeated. Results filed as inconclusive are left out. Where a structure was tested more than once in an assay, its records may differ in their call. Activity calls are given as the source filed them. The call rests on the fitted dose curve; in most records, active means well fitted curve in the direction sought with a large enough effect; inconclusive means small, poorly fitted or top-dose-only effect, or another doubt; inactive means no such curve, though single readings can be large; an effect the other way counts as inactive or inconclusive.

Assays:
[1] = Viability qHTS for spleen associated tyrosine kinase inhibitor (SYKi) drug resistant MV4-11 cells (AID 1963824); further: nearly all actives have a fitted effect of over 35% in size
In short: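 SYK inhibitor-resistant MV4-11 AML cells, 500 per well, added to predispensed compounds and incubated 72 hr at 37 C, 5% CO2. Viability measured by CellTiter-Glo luminescence after 10 min at room temperature.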

[2] = Quantitative highthroughput screen to assess conditional lethalithy of NOMO1 cells grown in RPMI1640 with untreated serum (RPMI+s) (AID 1963876); further: nearly all actives have a fitted effect of over 35% in size;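 on Viability: 100% = DMSO wells and 0% = empty wells without cells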
In short: (§1)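 Each medium arm—HPLM with 10% dialyzed FBS, or RPMI1640 with 5 mM glucose and 10% untreated or dialyzed FBS—was screened against an 11-point, 3-fold compound titration for 48 h at 37 °C, with CellTiter-Glo luminescence as endpoint.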

[3] = Quantitative highthroughput screen to assess conditional lethalithy of NOMO1 cells grown in RPMI1640 with dialyzed fetal bovine serum (RPMI+ds) (AID 1963877); further: nearly all actives have a fitted effect of over 30% in size;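 on Viability: series mostly up to about 46 µM; 100% = DMSO control wells and 0% = empty wells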
In short: as §1

[4] = Quantitative highthroughput screen to assess conditional lethalithy of NOMO1 cells grown in Human Plasma-Like Medium with dialyzed fetal bovine serum (HPLM+ds) (AID 1963878); further: nearly all actives have a fitted effect of over 35% in size;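 on Viability: 100% = DMSO wells and 0% = empty wells on each plate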
In short: as §1

[5] = Quantitative highthroughput screen to assess conditional lethalithy of P12 Ichikawa cells grown in Human Plasma-Like Medium with dialyzed fetal bovine serum (HPLM+ds) (AID 1963879); conditions: Potency: viability; further: nearly all actives have a fitted effect of over 35% in size; on Viability: series mostly up to about 46 µM
In short: as §1

[6] = Quantitative highthroughput screen to assess conditional lethalithy of P12 Ichikawa cells grown in RPMI1640 with dialyzed fetal bovine serum (RPMI+ds) (AID 1963880); conditions: Potency: P12-Ichikawa viability; further: nearly all actives have a fitted effect of over 35% in size;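 on Viability: 100% = DMSO wells and 0% = empty wells on each plate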
In short: as §1

[7] = Quantitative highthroughput screen to assess conditional lethalithy of P12 Ichikawa cells grown in RPMI1640 with untreated serum (RPMI+s) (AID 1963881); conditions: Potency: viability; further: nearly all actives have a fitted effect of over 35% in size;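 on Viability: series mostly up to about 46 µM; 100% = DMSO wells and 0% = empty wells without cells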
In short: as §1

[8] = Quantitative highthroughput screen to assess conditional lethalithy of SEM cells grown in Human Plasma-Like Medium with dialyzed fetal bovine serum (HPLM+ds) (AID 1963882); further: nearly all actives have a fitted effect of over 35% in size; on Viability: series mostly up to about 46 µM
In short: as §1

[9] = Quantitative highthroughput screen to assess conditional lethalithy of SEM cells grown in RPMI1640 with unreated serum (RPMI+s) (AID 1963883); further: nearly all actives have a fitted effect of over 35% in size;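 on Viability: 100% = DMSO wells and 0% = empty wells without cells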
In short: as §1

[10] = Quantitative highthroughput screen to assess conditional lethalithy of SEM cells grown in RPMI1640 with dialyzed fetal bovine serum (RPMI+ds) (AID 1963884); further: nearly all actives have a fitted effect of over 35% in size;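 on Viability: series mostly up to about 46 µM; 100% = DMSO control wells and 0% = empty wells without cells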
In short: as §1

[11] = Cellular viability qHTS for adrenocortical cancer (ACC) cell line SW-13 (AID 1963989); conditions: SW-13 ACC cells viability, CellTiter-Glo, 48 h; activity (max response): stronger effect = lower value; further: nearly all actives have a fitted effect of over 65% in size;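 on activity (max response): cells grown in serum-free medium with ITS supplement; on the % scale 0 is the no-effect control and ±100 the full control effect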
In short: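 IC50 and maximal-response values come from four-parameter logistic fits of titration data. SW-13 cells in serum-free medium received compounds (up to 46 uM final) for 48 h before CellTiter-Glo luminescence.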

[12] = Cellular viability qHTS for adrenocortical cancer (ACC) cell line NCI-H295R (AID 1963990); further: nearly all actives have a fitted effect of over 60% in size
In short: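 Adrenocortical carcinoma cells, suspended at 300 000 cells/mL in serum-free DMEM plus ITS, rested overnight before pin transfer of compound. After two days' incubation, ATP-dependent luminescence was recorded and curve-fitted.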
Potency means the concentration at half of the fitted maximal effect.

COc1ccc2c(c1OC)C(=O)OC2[C@H]1c2c(cc3c(c2OC)OCO3)CCN1C (some centres undefined)
active: Potency [1] 23.5 µM | Potency [2] 0.296 µM | Potency [3] 0.332 µM | Potency [4] 0.148 µM | Potency [5] 0.469 µM | Potency [6] 0.59 µM | Potency [7] 0.418 µM | Potency [8] 0.235 µM | Potency [9] 0.118 µM | Potency [10] 0.187 µM | Potency [11] 22.4 µM | Potency [12] 25.1 µM

Cc1c(OCC(F)(F)F)ccnc1CS(=O)c1nc2ccccc2[nH]1 (centres undefined)
active: Potency [1] 16.6 µM
inactive: Potency [2] | Potency [3] | Potency [4] | Potency [5] | Potency [6] | Potency [7] | Potency [8] | Potency [9] | Potency [10] | Potency [12]

Clc1ccc(Nc2nnc(Cc3ccncc3)c3ccccc23)cc1
active: Potency [1] 10.6 µM
inactive: Potency [2] | Potency [3] | Potency [4] | Potency [5] | Potency [6] | Potency [7]

O=C(Nc1cc2cc[nH]c2cn1)c1ccccc1
active: Potency [1] 9.2 µM | Potency [2] 5.9 µM | Potency [3] 13.2 µM | Potency [4] 3.32 µM | Potency [5] 2.96 µM | Potency [6] 5.9 µM | Potency [7] 14.8 µM | Potency [8] 3.72 µM | Potency [9] 2.96 µM | Potency [10] 3.32 µM

CCC(C)N(C)C(=O)c1cc2ccccc2c(-c2ccccc2Cl)n1 (centres undefined)
active: Potency [1] 18.6 µM
inactive: Potency [2] | Potency [3] | Potency [4] | Potency [5] | Potency [6] | Potency [7] | Potency [8] | Potency [9] | activity (max response) [11] -6.79%

CC1(C)Cc2c(-c3ccccc3)c(-c3ccc(Cl)cc3)c(CC(=O)O)n2C1
inactive: Potency [2] | Potency [3] | Potency [4] | Potency [5] | Potency [6] | Potency [7] | Potency [8] | Potency [9] | Potency [10]
active: Potency [1] 9.2 µM

Cc1cccc(CC(=O)N2CCc3c2ccc(-c2cn(C)c4ncnc(N)c24)c3F)n1
active: Potency [1] 2.06 µM

O=C(O)C1CCCN(CCC=C(c2ccccc2)c2ccccc2)C1 (centres undefined)
inactive: Potency [1] | Potency [2] | Potency [3] | Potency [4] | Potency [5] | Potency [6] | Potency [7] | Potency [8] | Potency [9] | Potency [10] | activity (max response) [11] -5.26% | Potency [12]

CC(C)c1ccccc1Cc1cc(C(=O)Nc2ccc(S(=O)(=O)c3ccccc3C(C)(C)C)cc2)c(O)c(O)c1O
active: Potency [1] 7.42 µM
inactive: Potency [2] | Potency [3] | Potency [4] | Potency [5] | Potency [6] | Potency [7] | Potency [8] | Potency [9]

Cc1ccc(C)c(OCCCC(C)(C)C(=O)O)c1
inactive and 14.8 µM (active): Potency [1]
inactive: Potency [2] | Potency [3] | Potency [4] | Potency [5] | Potency [6] | Potency [7] | Potency [8] | Potency [9] | Potency [10] | activity (max response) [11] 2.23% and -5.29% | Potency [12]

Nc1nccc(-c2ccc3noc(-c4ccc(Cl)cc4)c3c2)n1
inactive: Potency [2] | Potency [3] | Potency [4] | Potency [5] | Potency [6] | Potency [7] | Potency [8] | Potency [9] | Potency [10] | activity (max response) [11] -6.01% | Potency [12]
active: Potency [1] 8.33 µM

CC(C)(C)OC(=O)Nc1ccc(-c2cc(C(=O)NCCCCCCC(=O)NO)no2)cc1
active: Potency [1] 1.48 µM | Potency [2] 8.33 µM | Potency [3] 9.35 µM | Potency [4] 8.33 µM | Potency [5] 2.64 µM | Potency [6] 1.05 µM | Potency [7] 2.35 µM | Potency [8] 3.72 µM | Potency [9] 1.48 µM | Potency [10] 1.32 µM | Potency [12] 2.82 µM

CN1C(=O)c2sccc2N(C)c2nc(Nc3ccc(S(N)(=O)=O)cc3)ncc21
active: Potency [1] 0.468 µM | Potency [2] 10.5 µM | Potency [3] 13.2 µM | Potency [4] 9.33 µM | Potency [5] 2.63 µM | Potency [6] 2.34 µM | Potency [7] 2.63 µM | Potency [8] 2.63 µM | Potency [9] 2.34 µM | Potency [10] 2.34 µM | Potency [11] 20 µM

Cc1cc(NC(=O)Nc2ccc(N(C)C)cc2)c2cc(F)cc(F)c2n1
active: Potency [1] 10.2 µM
inactive: Potency [2] | Potency [3] | Potency [4] | Potency [5] | Potency [6] | Potency [7] | Potency [8] | Potency [9] | Potency [10] | activity (max response) [11] -2.18% | Potency [12]

O=C(O)COCCN1CCN(C(c2ccccc2)c2ccc(Cl)cc2)CC1 (centres undefined)
inactive: Potency [1] | Potency [2] | Potency [3] | Potency [4] | Potency [5] | Potency [6] | Potency [7] | Potency [8] | Potency [9] | Potency [10] | activity (max response) [11] 9.41% | Potency [12]

CCCN[C@H]1CCc2nc(N)sc2C1
inactive: Potency [2] | Potency [3] | Potency [4] | Potency [5] | Potency [6] | Potency [7] | Potency [8] | Potency [9] | Potency [10] | activity (max response) [11] -1.3% and 3.21% | Potency [12]
active: Potency [1] 4.17 µM
